Test results published in PubChem BioAssay (NCATS).
Records with an inconclusive call do not appear. A call without a number means that no potency is given here. Values without a mark were called inactive. Active and inactive are the calls of the source. Calls come from the whole dose curve; as a rule, active = well fitted curve in the direction sought with a large enough effect; inconclusive = small, poorly fitted or top-dose-only effect, or another doubt; inactive = no such curve, though single readings can be large; an effect the other way counts as inactive or inconclusive.

Experiments:
[1] = Primary qHTS for inhibitors of nuclear receptor binding SET domain protein 2 (NSD2) in an isogenic RCH-ACV NSD2 p.E1099K mutant (9B) (AID 1645876); details: RCH-ACV NSD2 E1099K (9B) viability, CellTiter-Glo, 72 h; series mostly up to 44.9 µM
[2] = Primary qHTS for inhibitors of nuclear receptor binding SET domain protein 2 (NSD2) in an RCH-ACV wild type WT cells (2C) (AID 1645877); details: RCH-ACV (leukaemia line) NSD2 WT (2C) viability, CellTiter-Glo, 72 h; series mostly up to 44.9 µM
Note: nearly all actives have a fitted effect of over 70% in size.

CC12CCC3c4ccc(O)cc4CCC3C1CCC2OC1OC(C(=O)O)C(O)C(O)C1O (centres undefined)
Potency [1]: inactive | Potency [2]: inactive

C[C@@H]1CCC2C(C)(C)[C@H](O)CC[C@]2(C)[C@@]12Cc1c(O)cc3c(c1O2)CN(CCO)C3=O (some centres undefined)
Potency [1]: inactive | Potency [2]: inactive

O=c1ccn(C2OC(CO)C(O)C2O)c(=O)[nH]1 (centres undefined)
Potency [1]: inactive | Potency [2]: inactive

COc1cc(/C=C/C(=O)OC2CC(C)=C(C(=O)O)/C2=C/CO[C@@H]2O[C@H](CO)[C@@H](O)[C@H](O)[C@H]2O)ccc1O (some centres undefined)
Potency [1]: inactive | Potency [2]: inactive

CC1=CC[C@]2(C(=O)O[C@@H]3O[C@H](CO[C@@H]4O[C@H](CO)[C@@H](O[C@@H]5O[C@@H](C)[C@H](O)[C@@H](O)[C@H]5O)[C@H](O)[C@H]4O)[C@@H](O)[C@H](O)[C@H]3O)CC[C@]3(C)C(CCC4[C@@]5(C)C[C@@H](O)[C@H](O)[C@@](C)(CO)C5CC[C@]43C)C2C1C (some centres undefined)
outcome [1]: inactive [at 9.23 µM] | outcome [2]: inactive [at 9.23 µM]

C[C@@H]1O[C@@H](O[C@H]2[C@H](O)[C@@H](C(=O)O)O[C@@H](O[C@H]3CC[C@@]4(C)C(CC[C@]5(C)C4CC=C4C6CC(C)(C)CC[C@]6(C(=O)O)CC[C@]45C)C3(C)C)[C@@H]2O[C@@H]2O[C@H](CO)[C@@H](O)[C@H](O)[C@H]2O)[C@H](O)[C@H](O)[C@H]1O (some centres undefined)
activity change, negative = viability loss [1]: -6.46% [at 9.23 µM] | activity change, negative = cell killing [2]: -4.73% [at 9.23 µM]

COC(=O)C1=CO[C@@H](O[C@@H]2O[C@H](COC(=O)/C=C/c3cc(OC)c(O)c(OC)c3)[C@@H](O)[C@H](O)[C@H]2O)[C@@H]2C(CO)=CC[C@H]12
Potency [1]: inactive | Potency [2]: inactive
